# Laboratory results: PubChem BioAssay (Tox21)
# Records with an inconclusive call do not appear. Values without a mark were called inactive. The source made the active and inactive calls. Calls follow the shape of the full dose curve.
# Target: Acetylcholinesterase (Homo sapiens) (UniProt P22303)
# Test: Acetylcholinesterase (AChE) small molecule antagonists: fluorescence cell-based qHTS assay (AID 1347398); also: nearly all actives have a fitted effect of over 50% in size
# Conditions: SH-SY5Y cells; Potency: AChE activity; outcome: AChE activity; series mostly up to 115 µM; activity change, negative = inhibition: at the top concentration
# Description: National Center for Advancing Translational Sciences [NCATS]
# Division of Preclinical Innovation [DPI]
# U.S. Environmental Protection Agency [EPA]
# National Institutes of Environmental Health Sciences [NIEHS]
# National Toxicology Program [NTP]
# U.S. Food and Drug Administration [FDA]
# Acetylcholinesterase (AChE) is the primary cholinesterase in the body that hydrolyzes a key neurotransmitter, acetylcholine. Inhibition of AChE activity can lead to neurotoxicity. Known inhibitors of AChE include organophosphorous pesticides (OP), chemical warfare agents, drugs, and various phytochemicals.
# A homogenous cell-based assay using Amplitetrade mark Fluorimetric Acetylcholinesterase Assay Kit *Green Fluorescence* (AAT Bioquest, Sunnyvale, CA) was used to evaluate the chemicals in the Tox21 10K library that inhibit AChE activity. The assay uses Thiolite Green to quantify the thiocholine produced from the hydrolysis of acetylthiocholine by AChE from the SH-SY5Y cells. AChE can hydrolyze acetylthiocholine to create thiocholine. Thiolite Green is fluorescent when reacting with thiocholine. It has spectral properties similar to those of fluorescein. The fluorescence intensity of Thiolite Green is used to measure AChE activity. Its signal can be easily read by a fluorescence microplate reader at Ex/Em = 490/520 nm.
# Tox21 Assay Protocol Summary:
# For cell-based AChE assay, 2,000 SH-SY5Y cells in 4 uL/well were dispensed into black, clear-bottom 1536-well plates using a Multidrop Combi (Thermo Scientific) dispenser. The assay plates were incubated overnight at 37 C to allow cells to attach to the wells, followed by the transfer of 23 nL compound or DMSO (vehicle control) by a Pintool station (Wako Automation, CA). The plates were incubated for 30 min at 37 C and 5% CO2, followed by the addition of 4 uL of detection cocktail solution (ThioliteGreen, acetylthiocholine) into each well using Flying Reagent Dispenser (Beckman Coulter, CA) and then following 40 min incubation at room temperature. Fluorescent intensity (Ex/Em = 490/520 nm) was measured using an Envision plate reader (PerkinElmer, MA).
# % is scaled to controls: 0 for no effect and ±100 for the full control effect; potency is read from the fitted curve at half-maximal effect.
# Acetylcholinesterase (Homo sapiens), sequence (P22303 whole entry, looked up): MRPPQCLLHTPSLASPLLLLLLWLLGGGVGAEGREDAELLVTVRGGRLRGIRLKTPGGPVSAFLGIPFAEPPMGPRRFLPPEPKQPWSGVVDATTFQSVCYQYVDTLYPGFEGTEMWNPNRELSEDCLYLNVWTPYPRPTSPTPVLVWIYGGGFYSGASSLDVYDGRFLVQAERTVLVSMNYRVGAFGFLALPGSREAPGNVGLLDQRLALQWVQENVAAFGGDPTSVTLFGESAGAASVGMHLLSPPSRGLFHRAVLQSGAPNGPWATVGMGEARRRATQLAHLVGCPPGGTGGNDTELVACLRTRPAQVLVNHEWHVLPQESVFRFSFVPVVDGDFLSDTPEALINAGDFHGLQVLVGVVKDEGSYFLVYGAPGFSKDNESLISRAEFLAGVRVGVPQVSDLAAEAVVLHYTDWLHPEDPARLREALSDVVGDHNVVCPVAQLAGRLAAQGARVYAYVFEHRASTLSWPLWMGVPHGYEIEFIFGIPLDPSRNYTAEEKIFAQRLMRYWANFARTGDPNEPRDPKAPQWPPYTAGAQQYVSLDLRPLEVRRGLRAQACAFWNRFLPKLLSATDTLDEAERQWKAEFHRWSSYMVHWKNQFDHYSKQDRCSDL
SMILES,"activity change, negative = inhibition",Potency
COc1ccc(C=O)cc1O,2.15%,
Nc1c(Cl)c(F)nc(OCC(=O)O)c1Cl,6.06%,
O=C(Cl)OCc1ccccc1,4.48%,
CC(Cc1ccccc1)NCCCCl (stereo not given),-9.14% [at 53.7 µM],
CC(C)(C)C(=O)C(Cl)Cl,-0.116%,
CC(=NC#N)N(C)Cc1ccc(Cl)nc1,-12.8%,
CC(C)(N)Cc1ccccc1Cl,-3.68% [at 53.7 µM],
Cl/C=C/CCl,1.86%,
Oc1ccc(Cc2ccc(O)cc2)cc1,-0.0105%,
CC(C)(C1CCC(O)CC1)C1CCC(O)CC1 (stereo not given),-4.24%,
CCN(CCO)CCn1c(Cc2ccccc2)nc2c1c(=O)n(C)c(=O)n2C,-2.67% [at 53.7 µM],
C=CC(=O)OCCN(C)C,2.86%,
CCN[C@@H](C)Cc1cccc(C(F)(F)F)c1,-0.0402% [at 53.7 µM],
O=C1C2CC=CCC2C(=O)N1SC(Cl)(Cl)Cl (stereo not given),0.266%,
COc1cccc(C=O)c1,7.62%,
C=C1C[C@@H]2[C@H](CC[C@]3(C)C(=O)CC[C@@H]23)[C@@]2(C)C=CC(=O)C=C12,-12.4% [at 53.7 µM],
CCOC(=O)N(C)N=O,1.65%,
CCOC(=O)Nc1cccc(OC(=O)Nc2ccccc2)c1,-0.698%,
CCOC(=O)C(SP(=S)(OC)OC)c1ccccc1 (stereo not given),,22.4 µM (active)
NCC1(CC(=O)O)CCCCC1,1.65% [at 53.7 µM],

SMILES,"activity change, negative = inhibition",Potency
C[C@H](N)C(=O)c1ccccc1,-24%,
Cc1ccc2c(c1)C1CN(C)CCC1N2 (stereo not given),-10.6% [at 23.8 µM],
Cc1ccc(-c2nc3ccc(C)cn3c2CC(=O)N(C)C)cc1,-7.36% [at 53.7 µM],
Brc1c(Br)c(Br)c(Br)c(Br)c1Br,-32.6% [at 10.5 µM],
CCN1CCCC1CNC(=O)C(O)(c1ccccc1)c1ccccc1 (stereo not given),-7.03% [at 53.7 µM],
CNC(=O)Oc1cc(C)c(N(C)C)c(C)c1,,0.797 µM (active)
CCCCCCCCBr,-0.0612%,
CN(C)C1CCCCC1,-0.466%,
C[C@H]1CCCC(=O)CCC/C=C/c2cc(O)cc(O)c2C(=O)O1,,inactive
COC(=O)[C@@H](N)CCCN/C(N)=N/[N+](=O)[O-],6.29% [at 53.7 µM],
Cn1c(CCCC(=O)O)nc2cc(N(CCCl)CCCl)ccc21,14.9% [at 53.7 µM],
Cc1ccc2cc(C)ccc2c1,5.48%,
Clc1ccc(C(Cl)(Cl)Cl)cn1,-1.74%,
CC(C)[N+](C)(CCC(C(N)=O)(c1ccccc1)c1ccccc1)C(C)C,-4.94% [at 53.7 µM],
CCc1ccc(C2CCNCC2)cc1,2.07% [at 53.7 µM],
CC(=O)CN(CC(C)=O)N=O,-0.595%,
CCOC(=O)CCl,-7.56%,
C(COCC1CO1)OCC1CO1 (stereo not given),3.77%,
BrCCc1ccccc1,1.38%,
CCNc1nc(NCC)nc(SC)n1,-2.41%,
